Laboratory results from PubChem BioAssay (EPA / NIEHS).
Records with an inconclusive call do not appear. Calls of active or inactive are those of the source. The calls were made as follows: active = hit-call score of the fitted dose curve at least 0.9, where 1 is the maximum; inconclusive = response in the unintended direction; inactive = score below 0.9.

Assay: TOX21_p53_BLA_p2_viability: Viability Assessment in the Tox21 HCT-116 p53 Agonism Beta-lactamase Assay, Phase 2 (AID 2283591);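 also: compound exposure lasted 16 h at 37 °C; actives lower the ATP signal meaning cytotoxicity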
Method in brief: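 Cytotoxicity readout: CellTiter-Glo ATP luminescence, 30 min at room temperature, after the beta-lactamase read. Cells were HCT116 exposed 16 h at 37C to compounds pin-transferred at 217-fold dilution from DMSO stocks.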
For `CNC(=O)NC(O)C(Cl)(Cl)Cl` (configuration not stated), the outcome was “inactive”.
For `Cc1nnc2n1-c1sc(CCc3ccc(CC(C)C)cc3)cc1C(c1ccccc1Cl)=NC2C` (configuration not stated), the AC50 was 23 µM (active).
For `NCCCNCCCN`, the outcome was “inactive”.
With `CCSC(=O)Cl` the outcome was “inactive”.
For `CN(C)CCc1c[nH]c2cccc(OP(=O)(O)O)c12`, the outcome was “inactive”.
In the case of `Clc1ccc(C2(Cn3cncn3)OCCO2)c(Cl)c1`, the outcome is reported as “inactive”.
For `CCCCNCC(O)c1ccc(O)cc1` (configuration not stated), the outcome was “inactive”.
With `CCC(C(N)=O)N1CCCC1=O` (configuration not stated) the outcome was “inactive”.
In the case of `ClC(Cl)(Cl)C(Cl)(Cl)Cl`, the outcome is reported as “inactive”.
In the case of `C=CCOC(C)=O`, the outcome is reported as “inactive”.
In the case of `Cc1coc2c1CCC(C)C2` (configuration not stated), the outcome is reported as “inactive”.
With `ClCC1CO1` (configuration not stated) the outcome was “inactive”.
For `CN1C[C@H](CNC(=O)OCc2ccccc2)C[C@@H]2c3cccc4c3c(cn4C)C[C@H]21`, the outcome was “inactive”.
With `CCOC(=O)N(C)C(=O)CSP(=S)(OCC)OCC` the outcome was “inactive”.
With `CCN(CC)Cc1nccn1-c1ccc([N+](=O)[O-])cc1C(=O)c1ccccc1Cl` the outcome was “inactive”.
For `CC(=O)C(C)(C)C`, the outcome was “inactive”.
With `O=C1c2ccccc2C(=O)c2ccccc21` the outcome was “inactive”.
For `CON(C)C(=O)Nc1ccc(Br)cc1`, the outcome was “inactive”.
For `O=[N+]([O-])c1cccc(O)c1`, the outcome was “inactive”.
In the case of `NP(N)(=O)NC(=O)c1ccc(F)cc1`, the outcome is reported as “inactive”.
For `C=CCC1([C@@H](C)CCC)C(=O)NC(=O)NC1=O`, the outcome was “inactive”.
In the case of `c1ccc2c(c1)CCNC2`, the outcome is reported as “inactive”.
For `ClCC(Br)CBr` (configuration not stated), the outcome was “inactive”.
For `CC(Cl)(Cl)[N+](=O)[O-]`, the outcome was “inactive”.
With `O=[N+]([O-])CCO` the outcome was “inactive”.
In the case of `[2H]C([2H])([2H])[C@H](N)Cc1ccccc1`, the outcome is reported as “inactive”.
For `COC1CC(=C(c2cccs2)c2cccs2)C[N+](C)(C)C1` (configuration not stated), the outcome was “inactive”.
